# Results reported in PubChem BioAssay (Tox21).
# Values without a mark were called inactive. Inconclusive results are not listed. Where a call stands in place of a potency, no number is given. The source made the active and inactive calls. Unless noted, calls follow the shape of the dose curve; as a rule, active = well fitted curve in the direction sought with a large enough effect in the repeat runs; inconclusive = weak or mixed curves; inactive = no such curve, though single readings can be large; an effect the other way counts as inactive or inconclusive.
# Key:
# [1] = qHTS assay to identify small molecule agonists of the estrogen receptor alpha (ER-alpha) signaling pathway in the presence of an antagonist - cell viability counter screen (AID 1259386);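 also: cells exposed to compounds for 22 h at 37 °C before the viability read; nearly all actives have a fitted effect of over 30% in size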; also: potency is read from the fitted curve at half-maximal effect
# Method in brief: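 Read-out: CellTiter-Fluor fluorescence after 1hr reagent incubation, measured in the same wells as the luciferase readout. VM7Luc4E2 cells were exposed to 15 compound concentrations with 10.0nM ICI-182,780 for 22hr at 37C.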
# [2] = molecular target: Progesterone receptor (Homo sapiens) (UniProt P06401); assay: qHTS assay to identify small molecule agonists of the progesterone receptor (PR) signaling pathway (AID 1346784; calls by dose curve; also: nearly all actives have a fitted effect of over 30% in size)
# Progesterone receptor (Homo sapiens), sequence (P06401 whole entry, looked up): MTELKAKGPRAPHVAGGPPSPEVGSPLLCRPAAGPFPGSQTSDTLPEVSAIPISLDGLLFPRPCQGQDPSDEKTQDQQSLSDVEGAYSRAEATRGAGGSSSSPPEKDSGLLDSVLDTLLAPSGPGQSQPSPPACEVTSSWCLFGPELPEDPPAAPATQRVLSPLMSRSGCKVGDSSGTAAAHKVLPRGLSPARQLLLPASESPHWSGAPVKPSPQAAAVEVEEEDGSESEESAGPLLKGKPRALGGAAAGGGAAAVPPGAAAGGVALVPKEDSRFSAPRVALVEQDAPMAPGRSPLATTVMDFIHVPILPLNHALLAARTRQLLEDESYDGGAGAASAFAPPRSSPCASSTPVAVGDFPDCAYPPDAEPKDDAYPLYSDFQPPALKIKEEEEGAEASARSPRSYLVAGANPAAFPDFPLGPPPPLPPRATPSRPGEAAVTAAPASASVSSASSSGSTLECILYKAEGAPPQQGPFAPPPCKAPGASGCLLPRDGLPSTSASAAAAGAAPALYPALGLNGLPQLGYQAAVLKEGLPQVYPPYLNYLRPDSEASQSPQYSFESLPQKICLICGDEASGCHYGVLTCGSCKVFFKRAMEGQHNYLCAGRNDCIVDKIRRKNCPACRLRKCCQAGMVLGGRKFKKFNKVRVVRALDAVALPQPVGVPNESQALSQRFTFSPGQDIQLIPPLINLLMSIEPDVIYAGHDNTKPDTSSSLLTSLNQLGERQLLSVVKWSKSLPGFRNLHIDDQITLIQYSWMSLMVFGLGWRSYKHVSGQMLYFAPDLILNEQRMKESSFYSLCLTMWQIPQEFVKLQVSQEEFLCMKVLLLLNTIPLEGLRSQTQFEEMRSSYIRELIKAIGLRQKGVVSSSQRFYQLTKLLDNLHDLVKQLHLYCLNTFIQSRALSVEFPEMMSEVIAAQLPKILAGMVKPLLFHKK
# Method in brief: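 Agonist qHTS: compounds pinned onto 3,000 PR-UAS-bla HEK 293T cells per well in charcoal-stripped serum medium, 16hr at 37C, then beta-lactamase activity measured by LiveBLAzer FRET fluorescence after 2 hours at room temperature.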
# [3] = molecular target: Progesterone receptor (Homo sapiens) (UniProt P06401); assay: qHTS assay to identify small molecule antagonists of the progesterone receptor (PR) signaling pathway (AID 1346795; active = well fitted inhibition curve with a large enough effect in the signal ratio in the repeat runs, not every such curve was filed as active; the % refers to the signal ratio; also: potency is read from the fitted curve at half-maximal effect)
# Method in brief: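 Antagonist mode with agonist R5020 at 1 nM final and 16 hr incubation at 37C. Reporter was beta-lactamase driven by UAS in HEK293T (PR-UAS-bla), 2% charcoal-stripped serum; signal from LiveBLAzer FRET substrate, 2 hr at room temperature.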
# [4] = qHTS assay to identify small molecule agonists of the progesterone receptor (PR) signaling pathway - cell viability counter screen (AID 1346799; calls by dose curve; also: nearly all actives have a fitted effect of over 45% in size; also: potency is read from the fitted curve at half-maximal effect)
# Method in brief: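 Cytotoxicity measured by CellTiter-Glo luminescence (30 min, RT) in the same wells as the PR beta-lactamase agonist read. Those HEK293T cells had 16 h compound treatment at 37 C in 2% charcoal-stripped FBS medium.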
# [5] = qHTS assay to identify small molecule antagonists of the TGF-beta/Smad signaling pathway - cell viability counter screen (AID 1346824); also: nearly all actives have a fitted effect of over 50% in size
# Method in brief: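 SBE-bla HEK 293T cells were plated overnight at 37 C, then given compounds in DMSO plus TGF-beta1 (added as 0.25 ng/mL solution) for 5 hr. After the bla read, CellTiter-Glo was added to the same wells and luminescence read after 30 min at room temperature.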
# [6] = qHTS assay to identify small molecule agonists of the TGF-beta/Smad signaling pathway - cell viability counter screen (AID 1346829); also: top concentration of the series differs between compounds; nearly all actives have a fitted effect of over 45% in size
# Method in brief: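 SBE-bla HEK 293T cells plated overnight, compound exposure 5 hr at 37 C. Viability read in the same wells by CellTiter-Glo luminescence after 30 min at room temperature, following the beta-lactamase read.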
# [7] = qHTS assay to identify small molecule agonists of the TGF-beta/Smad signaling pathway (AID 1346859; active = well fitted activation curve with a large enough effect in the signal ratio in the repeat runs, not every such curve was filed as active; the % refers to the signal ratio; also: series mostly up to about 77 µM)
# Method in brief: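 Fluorescence (ex 405 nm; em 460 and 530 nm) was read 2 h after LiveBLAzer FRET substrate at RT. The preceding compound treatment of overnight-plated SBE-bla HEK293T cells lasted 5 h at 37 C.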
# [8] = molecular target: Thyrotropin-releasing hormone receptor (Homo sapiens) (UniProt P34981); assay: qHTS assay to identify small molecule antagonists of the thyrotropin-releasing hormone receptor (TRHR) signaling pathway (AID 1346877; active = well fitted inhibition curve with a large enough effect in the repeat runs, not every such curve was filed as active; also: series mostly up to about 51 µM)
# Thyrotropin-releasing hormone receptor (Homo sapiens), sequence (P34981 whole entry, looked up): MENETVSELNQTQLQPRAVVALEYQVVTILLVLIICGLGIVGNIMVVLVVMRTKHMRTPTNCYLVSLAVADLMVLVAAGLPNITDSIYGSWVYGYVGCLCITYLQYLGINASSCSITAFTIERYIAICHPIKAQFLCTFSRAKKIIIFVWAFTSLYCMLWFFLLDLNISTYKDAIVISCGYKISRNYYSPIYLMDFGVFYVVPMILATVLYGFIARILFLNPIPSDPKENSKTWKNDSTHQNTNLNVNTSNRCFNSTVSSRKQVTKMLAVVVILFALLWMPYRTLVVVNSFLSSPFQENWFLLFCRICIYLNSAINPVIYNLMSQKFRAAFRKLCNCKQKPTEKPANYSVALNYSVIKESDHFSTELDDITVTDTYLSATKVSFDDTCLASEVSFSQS
# Method in brief: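 HEK293/TRHR cells, 18 h, 37 °C; Ca2+ dye 2 h; cpd 5 min RT; TRH 1 nM final; fluorescence read 3 min, 1 s intervals; 15 concs, triplicate.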
# [9] = molecular target: Thyrotropin-releasing hormone receptor (Homo sapiens) (UniProt P34981); assay: qHTS assay to identify small molecule agonists of the thyrotropin-releasing hormone receptor (TRHR) signaling pathway (AID 1346891; calls by dose curve; also: series mostly up to about 58 µM)
# Method in brief: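 Agonist-mode intracellular calcium readout: kinetic fluorescence over 3 min at 1 s intervals after compound addition to TRHR-HEK293 cells (18 h seeded, 2 h dye-loaded at 37 C). Fifteen concentrations, triplicates.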
# [10] = Human pregnane X receptor (PXR) small molecule agonists, qHTS cell viability counter screen (AID 1346977); also: nearly all actives have a fitted effect of over 50% in size; also: potency is read from the fitted curve at half-maximal effect
# Method in brief: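 Same-well viability read: CellTiter-Fluor added after 23 hr compound exposure, fluorescence measured 1 hr later. Cells were PXR-Luc HepG2 seeded at 2,000/well in 5% charcoal-stripped FBS medium, rested 5 hr before dosing at 37 C.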
# [11] = Caspase-3/7 induction in HepG2 cells by small molecules, qHTS assay (AID 1346978); also: nearly all actives have a fitted effect of over 15% in size
# Method in brief: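 Wild-type HepG2 cells (2,000/well) were settled 5 h at 37 C, 5% CO2, then exposed to compounds in DMSO for 17 h. Caspase-3/7 activity was read by luminescence 30 min after adding Caspase-Glo 3/7 reagent at room temperature.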
# [12] = Caspase-3/7 induction in CHO-K1 cells by small molecules, qHTS cell viability counter screen (AID 1346979); also: nearly all actives have a fitted effect of over 35% in size; also: potency is read from the fitted curve at half-maximal effect
# Method in brief: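 Cytotoxicity counter screen: CellTiter-Fluor added to compound-treated wild-type CHO-K1 cells at 16 h (37C, 5% CO2), fluorescence measured 1 h later; same wells as caspase-3/7 measurement.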
# [13] = Caspase-3/7 induction in CHO-K1 cells by small molecules, qHTS assay (AID 1346980); also: nearly all actives have a fitted effect of over 15% in size
# Method in brief: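 Wild-type cells were seeded at 1,500 per well and settled 5 hr at 37 C, 5% CO2, then exposed to DMSO-dissolved compounds for 17 hr. Caspase-Glo 3/7 reagent was added, and luminescence was read after 30min at room temperature.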
# [14] = Caspase-3/7 induction in HepG2 cells by small molecules, qHTS cell viability counter screen (AID 1346981); also: series mostly up to about 92 µM; nearly all actives have a fitted effect of over 30% in size
# Method in brief: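 Fluorescence read-out of live-cell protease activity (CellTiter-Fluor) after 1 hr with reagent. This was measured in the same wells as the caspase-3/7 luminescence, on HepG2 cells exposed to DMSO-dissolved compounds for 16 hr at 37 C.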
# [15] = molecular target: Nuclear receptor subfamily 1 group I member 2 (Homo sapiens) (UniProt O75469); assay: Human pregnane X receptor (PXR) small molecule agonists, qHTS assay (AID 1346982); also: nearly all actives have a fitted effect of over 35% in size; also: potency is read from the fitted curve at half-maximal effect
# Nuclear receptor subfamily 1 group I member 2 (Homo sapiens), sequence (O75469 whole entry, looked up): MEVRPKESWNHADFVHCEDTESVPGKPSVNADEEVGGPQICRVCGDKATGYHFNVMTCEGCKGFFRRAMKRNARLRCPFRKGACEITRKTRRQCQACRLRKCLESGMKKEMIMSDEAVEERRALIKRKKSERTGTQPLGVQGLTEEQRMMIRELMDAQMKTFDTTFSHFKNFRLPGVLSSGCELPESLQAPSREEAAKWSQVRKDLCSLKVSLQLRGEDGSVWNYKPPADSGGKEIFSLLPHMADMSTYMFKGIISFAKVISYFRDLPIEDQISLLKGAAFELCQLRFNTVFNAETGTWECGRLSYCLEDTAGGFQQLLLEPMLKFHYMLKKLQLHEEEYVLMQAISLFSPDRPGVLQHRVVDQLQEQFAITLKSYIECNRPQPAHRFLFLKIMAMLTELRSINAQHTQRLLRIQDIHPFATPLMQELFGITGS
# Method in brief: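 HepG2 PXR-Luc reporter line, 5% charcoal-stripped FBS; 5 hr pre-incubation, compound (DMSO) 24 hr at 37 C/5% CO2; ONE-Glo 30 min RT; luminescence read-out.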
# [16] = molecular target: Cytochrome P450 2D6 (Homo sapiens) (UniProt P10635); assay: Cytochrome P450 Family 2 Subfamily D Member 6 (CYP2D6) small molecule antagonists: luciferase reporter qHTS assay (AID 1671196); also: nearly all actives have a fitted effect of over 50% in size; also: potency is read from the fitted curve at half-maximal effect
# Cytochrome P450 2D6 (Homo sapiens), sequence (P10635 whole entry, looked up): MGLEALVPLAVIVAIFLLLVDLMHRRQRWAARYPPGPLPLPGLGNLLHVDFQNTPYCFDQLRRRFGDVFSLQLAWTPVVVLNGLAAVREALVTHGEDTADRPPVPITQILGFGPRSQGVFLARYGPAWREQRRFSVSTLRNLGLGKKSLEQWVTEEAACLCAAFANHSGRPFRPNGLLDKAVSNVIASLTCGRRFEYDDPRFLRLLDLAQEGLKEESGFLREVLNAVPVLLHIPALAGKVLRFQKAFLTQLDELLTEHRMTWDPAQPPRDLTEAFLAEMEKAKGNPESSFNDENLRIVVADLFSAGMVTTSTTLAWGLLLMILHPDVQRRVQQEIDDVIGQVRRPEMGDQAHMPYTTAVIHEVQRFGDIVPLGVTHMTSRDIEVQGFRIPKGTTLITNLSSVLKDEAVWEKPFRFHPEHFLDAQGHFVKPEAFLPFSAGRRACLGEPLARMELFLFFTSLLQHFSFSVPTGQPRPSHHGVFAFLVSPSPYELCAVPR
# Method in brief: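 Luminogenic proluciferin substrate, CYP2D6 enzyme; 10 min RT preincubation with compound, NADPH regeneration system added, 1 h RT. Stop/detection reagent, 20 min RT, luminescence read (RLU). Signal proportional to CYP activity.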
# [17] = molecular target: Nuclear receptor subfamily 1 group I member 2 (Rattus norvegicus) (UniProt Q9R1A7); assay: Rat pregnane X receptor (rPXR) activation by small molecules, qHTS assay (AID 1346983); conditions: rPXR luciferase reporter cells, One-Glo luminescence, 24 h; max activation: hits give high values; also: nearly all actives have a fitted effect of over 20% in size
# Nuclear receptor subfamily 1 group I member 2 (Rattus norvegicus), sequence (Q9R1A7 whole entry, looked up): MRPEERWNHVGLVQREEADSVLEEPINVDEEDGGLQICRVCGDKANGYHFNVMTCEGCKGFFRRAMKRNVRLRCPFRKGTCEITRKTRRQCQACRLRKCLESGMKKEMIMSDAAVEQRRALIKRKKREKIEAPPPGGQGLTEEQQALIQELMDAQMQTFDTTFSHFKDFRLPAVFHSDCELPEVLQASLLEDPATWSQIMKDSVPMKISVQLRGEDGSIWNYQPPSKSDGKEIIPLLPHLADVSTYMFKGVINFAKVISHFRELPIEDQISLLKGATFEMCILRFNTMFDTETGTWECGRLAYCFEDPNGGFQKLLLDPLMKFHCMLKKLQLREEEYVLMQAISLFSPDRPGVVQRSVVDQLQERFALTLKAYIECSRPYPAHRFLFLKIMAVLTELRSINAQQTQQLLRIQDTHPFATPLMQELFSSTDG
# Method in brief: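 Cell-based rPXR luciferase reporter assay, 2,000 cells per well, rested 5hr at 37 C before compound addition in DMSO, then 24 hr at 37 C. One-Glo reagent was added and luminescence read after 30 min at room temperature.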
# [18] = molecular target: Nuclear receptor subfamily 1 group I member 2 (Homo sapiens) (UniProt O75469); assay: Human pregnane X receptor (PXR) activation by small molecules, qHTS assay (AID 1346985); also: nearly all actives have a fitted effect of over 40% in size
# Method in brief: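 DPX-2 cells (HepG2 co-transfected with a PXR response element and a CYP3A4-promoter luciferase construct) were seeded at 2,000 per well, rested 5 hr at 37C, then exposed to DMSO-dissolved compounds for 24 hr. Activation was read as luciferase luminescence.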
# [19] = qHTS assay to identify small molecule antagonists of the progesterone receptor (PR) signaling pathway - cell viability counter screen (AID 1346798); also: series mostly up to about 92 µM; nearly all actives have a fitted effect of over 50% in size
# Method in brief: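 Cytotoxicity read as CellTiter-Glo luminescence (30 min, room temperature) in the same wells as the beta-lactamase readout. HEK293T PR-UAS-bla cells in charcoal-stripped 2% FBS received compound and R5020, then 16 h at 37C, 5% CO2.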
Structure (SMILES),Potency [1],Potency [2],Potency [3],Potency [4],outcome [5],outcome [6],outcome [7],outcome [8],outcome [9],Potency [10],Potency [11],Potency [12],Potency [13],Potency [14],Potency [15],Potency [16],max activation [17],Potency [18],Potency [19]
O=C(Cl)c1cc(Cl)cc(Cl)c1,inactive,inactive,inactive,inactive,inactive,inactive,inactive,inactive,inactive,inactive,inactive,inactive,inactive,inactive,inactive,inactive,–,–,–
O=C1c2ccccc2C(=O)c2c1ccc(O)c2O,26.6 µM (active),inactive,inactive,–,inactive,inactive,inactive,–,–,–,inactive,23.7 µM (active),inactive,–,inactive,–,0.447%,inactive,–
Clc1cccc(C(c2ccc3nc[nH]c3c2)n2ccnc2)c1 (stereo not given),inactive,inactive,inactive,inactive,inactive,inactive,inactive,inactive,inactive,–,inactive,inactive,inactive,inactive,inactive,–,–,–,–
Cc1nc2sccn2c(=O)c1CCN1CCC(=C(c2ccc(F)cc2)c2ccc(F)cc2)CC1,inactive,inactive,–,29.8 µM (active),inactive,inactive,–,–,–,–,inactive,inactive,inactive,–,inactive,15.5 µM (active),–,–,inactive
CO[C@@H]1[C@@H](O[C@@H]2O[C@H](C)[C@@H](O[C@H]3C[C@@](C)(O)[C@@H](O)[C@H](C)O3)[C@H](N(C)C)[C@H]2O)[C@@H](CC=O)C[C@@H](C)[C@@H](O[C@@H]2CC[C@H](N(C)C)[C@@H](C)O2)/C=C/C=C/C[C@@H](C)OC(=O)C[C@H]1OC(C)=O,inactive,–,–,–,inactive,inactive,inactive,inactive,inactive,26.6 µM (active),inactive,inactive,inactive,inactive,–,–,–,–,inactive
c1ccc(CN(Cc2ccccc2)Cc2ccccc2)cc1,inactive,inactive,–,inactive,inactive,inactive,inactive,inactive,inactive,inactive,inactive,–,inactive,inactive,30.6 µM (active),7.96 µM (active),–,–,inactive
COc1ccc(C(=O)c2ccc(C)cc2)c(O)c1,–,inactive,19.5 µM (active),–,–,inactive,–,inactive,inactive,–,inactive,inactive,inactive,inactive,11 µM (active),40.4 µM (active),-1.42%,–,–
O=C(O)CCc1nc2ccccc2[nH]1,–,inactive,inactive,inactive,inactive,inactive,inactive,inactive,inactive,inactive,inactive,inactive,inactive,inactive,inactive,inactive,–,–,inactive
Cc1ccc(NC(=O)c2ccc(CN3CCN(C)CC3)cc2)cc1Nc1nccc(-c2cccnc2)n1,–,–,–,–,–,inactive,–,–,–,23.7 µM (active),inactive,23.7 µM (active),inactive,–,–,–,-10.6%,–,inactive
C1=COCCC1,inactive,inactive,inactive,–,inactive,inactive,inactive,inactive,inactive,inactive,inactive,inactive,inactive,inactive,–,inactive,–,–,inactive
CCC(=O)O[C@@H]1C[C@H]2CC[C@]1(C)C2(C)C,inactive,inactive,inactive,inactive,–,inactive,inactive,inactive,inactive,inactive,inactive,inactive,inactive,inactive,inactive,inactive,–,–,inactive
C=CC(C)(O)CC/C=C(/C)CCC=C(C)C (stereo not given),inactive,inactive,inactive,inactive,–,inactive,inactive,inactive,inactive,inactive,inactive,inactive,inactive,–,54.5 µM (active),–,–,–,inactive
